Assay outcomes from PubChem.
KB-3-1 tox: qHTS assay for MDR1-selective chemotherapeutics: Primary screen using the parental adenocarcinoma cell KB-3-1; KB-3-1 viability, CellTiter-Glo ATP luminescence, 72 h; Potency, µM (doses to about 46.1 µM), usual class: cytotoxic; actives 1.4% (n = 400,000); AID 1347075, 2019; further: nearly all actives have a fitted effect of over 60% in size
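Using CellTiter-Glo luminescence, growth of non-resistant KB-3-1 adenocarcinoma cells is assessed 72 h after pin-tool compound addition at 37 °C. Normalized responses across the concentration series yield fitted curves.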
TDP1 cell CPT: qHTS for Inhibitors of human tyrosyl-DNA phosphodiesterase 1 (TDP1): qHTS in cells in presence of CPT. chicken DT40 Tdp1-/-;hTDP1 cells + 20 nM CPT, ATP luminescence, 48 h. Potency, µM (doses to about 46.2 µM), hits mostly inhibitors. actives 12% (n = 420,000). AID 686979, 2013; further: nearly all actives have a fitted effect of over 55% in size
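Chicken DT40 Tdp1-/- cells stably complemented with human TDP1 were seeded at 400 cells/well in medium containing 20 nM camptothecin, exposed to pin-transferred compounds, and grown at 37 °C for at least 48 hr. Viability was read as ATP luminescence.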
HT1080NT lethal: qHTS for induction of synthetic lethality in tumor cells producing 2HG: qHTS for the HT-1080-NT fibrosarcoma cell line | Potency, µM (series often up to 46.1 µM), actives largely listed as cytotoxic | actives 1.6% (n = 360,000) | HT-1080-NT fibrosarcoma viability, CellTiter-Glo ATP luminescence, 48 h;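 further: NT is the 2HG producing partner of a matched IDH1 knockdown line; nearly all actives have a fitted effect of over 55% in size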
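Toxicity toward the 2HG-producing NT line was scored as %Activity, normalised to DMSO and no-cell wells, from CellTiter-Glo luminescence after 48 hours' treatment.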
KB-V1 MDR tox: qHTS assay for MDR1-selective chemotherapeutics: Primary screen using the drug-selected MDR subline cells KB-V1 | KB-V1 MDR cells viability, CellTiter-Glo, 72 h | Potency, µM (top dose mostly 46.1 µM), hits mostly cytotoxic | actives 3.4% (n = 400,000); further: nearly all actives have a fitted effect of over 60% in size
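Cytotoxicity via CellTiter-Glo luminescence after 72 h compound exposure at 37 degrees C. Cells: drug-selected KB-V1 line, DMEM phenol-red free plus 10% FBS. Compounds tested at multiple concentrations; normalized data fitted to concentration-effect curves.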
TDP1 cell noCPT: qHTS for Inhibitors of human tyrosyl-DNA phosphodiesterase 1 (TDP1): qHTS in cells in absence of CPT; DT40 Tdp1-/- hTDP1 cells, no CPT, ATP luminescence, 48 h; actives 15% (n = 420,000); Potency, µM (doses to about 46.2 µM), hits mostly inhibitors; AID 686978, 2013; further: nearly all actives have a fitted effect of over 55% in size
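Chicken DT40 Tdp1-/- cells stably complemented with human TDP1 were seeded at 400 cells/well with DMSO in place of 20 nM camptothecin. After compound pinning, cells grew at least 48 hr at 37 °C; viability read by CellTiter-Glo luminescence.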
HT1080 IDH1KD tx: qHTS for induction of synthetic lethality in tumor cells producing 2HG: qHTS for the HT-1080-IDH1KD cell line. HT-1080 IDH1 knockdown viability, ATP luminescence, 48 h. Potency, µM (top dose mostly 46.1 µM), usual class: cytotoxic. actives 2% (n = 360,000). AID 686971, 2013
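HT-1080-IDH1KD cells (IDH1 knocked down), 750/well in RPMI with 5% FBS, treated with compound 48 h at 37 degrees C. Viability by CellTiter-Glo luminescence, normalised to DMSO and no-cell wells; concentration-response curves classed.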
A number is an active result; 0 = inactive; ? = inconclusive; - = no result shown; ! = not active in a repeat. A selection: hits, their analogues and other compounds. The true share with any hit is near 19%. The call rests on the fitted dose curve; in most records, active means well fitted curve in the direction sought with a large enough effect; inconclusive means small, poorly fitted or top-dose-only effect, or another doubt; inactive means no such curve, though single readings can be large; an effect the other way counts as inactive or inconclusive.

SMILES	KB-3-1 tox	TDP1 cell CPT	HT1080NT lethal	KB-V1 MDR tox	TDP1 cell noCPT	HT1080 IDH1KD tx
CC[C@@]1(O)C(=O)OCc2c1cc1n(c2=O)Cc2cc3ccccc3nc2-1	?	0.079µM	-	0	0.089µM!	-
CCCCCCOC(=O)c1ccccc1N	0	?	0	0	0	0
Cc1cccc(-n2c(-c3cccs3)nc3ccccc3c2=O)c1	0	16.4µM	0	?	?	0
CCOC(=O)CC1c2ccccc2-n2nncc2CN1Cc1ccc(OC)cc1 (stereo not given)	0	?	0	?	?	0
CCCN(c1ccc(C(C)C)cc1)S(=O)(=O)c1ccc2c(c1)CCN2C(=O)CC	0	?	-	0	7.31µM	-
COc1cccc(CN2CCN(C(=O)COc3ccc4ccccc4c3)CC2)c1	0	?	0	?	?	0
Cc1oc(-c2ccccc2)nc1CN1C(=O)C(C)N=C(c2ccccc2F)c2cc(Cl)ccc21 (stereo not given)	0	?	0	0	?	0
C[C@]12C[C@H]3S[C@H]3C[C@@H]1CC[C@@H]1[C@@H]2CC[C@]2(C)[C@@H](O)CC[C@@H]12	-	0	-	-	0	-
CC(C)(C)[C@]1(O)C[C@@H]2OC(=O)C[C@@]23C(=O)O[C@@H]2OC(=O)[C@@H](O)C213 (stereo not given in full)	0	0	0	0	0	0
O=c1c2ccccc2nc(N2CCCC2)n1-c1ccc(Cl)cc1	?	20.6µM	0	23.1µM	16.4µM	0
C=C1C/C(=C/C)C(=O)O[C@@H]2CCN3CC=C(COC(=O)[C@]1(C)O)[C@@H]23	-	0	-	-	0	-
CCN(CC)CCNC(=O)c1c(C)[nH]c(/C=C2\C(=O)Nc3ccc(F)cc32)c1C	-	4.22µM	-	-	3.76µM	-
OCCN(CCO)CCO	-	0	-	-	0	-
CCCN(CCC)CCc1c[nH]c2ccc(C(N)=O)cc12	-	0	0	-	0	0
CCCn1c(C(=O)c2ccccc2)nc2ccccc21	0	0	0	0	0	0
CCCCc1ccc2[nH]cc(CCN)c2c1	0	21µM	?	0	21µM	?
C[C@H]1CN([C@@H](C)CO)C(=O)c2cccc(NC(=O)c3ccc(-c4nccs4)cc3)c2O[C@@H]1CN(C)C(=O)Nc1cccc2ccccc12	0	25.9µM	0	0	14.6µM	0
COc1cc(/C=C/[N+](=O)[O-])ccc1O	?	8.2µM	?	0	9.2µM	?
COC(/C(C)=C/C=C/C(C)=C/c1coc(C)n1)C(C)C1CC(O)C2(C)OC2C=CC(C)C2CC(CC(=O)O2)CC2OC2C(=O)O1 (stereo not given)	?	0.116µM	0.013µM	0	0.0184µM	?
CCCCOP(=O)(OCCCC)C(O)c1ccc(F)cc1 (stereo not given)	0	0	0	0	?	0
COc1ccc(-n2nnnc2C(c2ccnc3ccccc23)N2CCC3(CC2)C(=O)NCN3c2ccccc2)cc1 (stereo not given)	0	?	?	?	23.1µM	?
CCc1ccc(-n2c(SC(CC)C(=O)N(CC)CC)nc3n[nH]c(C)c3c2=N)cc1 (stereo not given)	0	2.59µM	-	0	2.59µM	-
CCCCn1c(=O)c(C(=O)NCc2ccccc2OC)c(O)c2ccccc21	23.1µM	?	0	?	?	0
CC(C)(C)n1nnnc1C(c1cccs1)N1CCC2(CC1)C(=O)NCN2c1ccccc1 (stereo not given)	0	0	0	0	?	0
O=C(Nc1ccc(Cl)cc1C(=O)c1ccccc1)c1ccccc1Br	-	?	-	-	2.91µM	-
SMILES	KB-3-1 tox	TDP1 cell CPT	HT1080NT lethal	KB-V1 MDR tox	TDP1 cell noCPT	HT1080 IDH1KD tx
CN1C(=O)C(=Cc2ccccc2OCc2ccc(C(=O)O)cc2)C(=O)N(C)C1=O	0	0	0	0	0	0
CC1(C)CC(CCNCc2ccc3c(c2)OCO3)(Cc2ccccc2)CCO1 (stereo not given)	0	?	0	0	18.4µM	0
CCCCn1c(C)c(C(=O)O)c2cc(OC)c3ccccc3c21	0	0	0	0	0	0
COP(=O)(OC)OC=C(Cl)Cl	-	?	-	-	11.9µM	-
CC(C)C(=O)Nc1ccc(C(=O)NCc2cccnc2)cc1	0	?	?	0	?	23.1µM
CCOc1cc(/C=C2/C(=O)NC(=O)N(c3ccc(CC)cc3)C2=O)ccc1OC(=O)c1cccs1	0	0	0	0	29.1µM	0
COc1ccc(OCC(=O)N2CCN(Cc3cc(=O)n4nc(-c5ccccc5C)sc4n3)CC2)cc1	0	14.6µM	-	0	10.3µM	-
CCN(CC)Cc1cc(Nc2ccnc3cc(Cl)ccc23)ccc1O	0	16.4µM!	10.3µM!	?	23.1µM!	20.6µM!
COc1ccc2c3c1OC1C(=O)CC[C@@]4(O)[C@@H](C2)N(CC2CC2)CC[C@]314 (stereo not given in full)	0	0	0	0	0	0
COc1ccccc1-n1c(-c2ccoc2)nc2ccccc2c1=O	0	11.6µM	0	0	18.4µM	0
N#Cc1cc2c(nc1SCC(=O)Nc1cc(Cl)ccc1Cl)C1CCN2CC1	?	18.4µM	?	4.11µM	?	?
